{"source": "the supplement of paper PMC3334620", "note": "Over roughly 33,000 sequences, “E-score (-0.5 to 0.5)” has its median near -0.035; the highest 2% begin near 0.35. What follows is part of a selection rich in the highest values, with near analogues and random picks from the rest.", "data": [{"target": "T1, Pdr3 (UniProt P33200)", "T1 sequence": "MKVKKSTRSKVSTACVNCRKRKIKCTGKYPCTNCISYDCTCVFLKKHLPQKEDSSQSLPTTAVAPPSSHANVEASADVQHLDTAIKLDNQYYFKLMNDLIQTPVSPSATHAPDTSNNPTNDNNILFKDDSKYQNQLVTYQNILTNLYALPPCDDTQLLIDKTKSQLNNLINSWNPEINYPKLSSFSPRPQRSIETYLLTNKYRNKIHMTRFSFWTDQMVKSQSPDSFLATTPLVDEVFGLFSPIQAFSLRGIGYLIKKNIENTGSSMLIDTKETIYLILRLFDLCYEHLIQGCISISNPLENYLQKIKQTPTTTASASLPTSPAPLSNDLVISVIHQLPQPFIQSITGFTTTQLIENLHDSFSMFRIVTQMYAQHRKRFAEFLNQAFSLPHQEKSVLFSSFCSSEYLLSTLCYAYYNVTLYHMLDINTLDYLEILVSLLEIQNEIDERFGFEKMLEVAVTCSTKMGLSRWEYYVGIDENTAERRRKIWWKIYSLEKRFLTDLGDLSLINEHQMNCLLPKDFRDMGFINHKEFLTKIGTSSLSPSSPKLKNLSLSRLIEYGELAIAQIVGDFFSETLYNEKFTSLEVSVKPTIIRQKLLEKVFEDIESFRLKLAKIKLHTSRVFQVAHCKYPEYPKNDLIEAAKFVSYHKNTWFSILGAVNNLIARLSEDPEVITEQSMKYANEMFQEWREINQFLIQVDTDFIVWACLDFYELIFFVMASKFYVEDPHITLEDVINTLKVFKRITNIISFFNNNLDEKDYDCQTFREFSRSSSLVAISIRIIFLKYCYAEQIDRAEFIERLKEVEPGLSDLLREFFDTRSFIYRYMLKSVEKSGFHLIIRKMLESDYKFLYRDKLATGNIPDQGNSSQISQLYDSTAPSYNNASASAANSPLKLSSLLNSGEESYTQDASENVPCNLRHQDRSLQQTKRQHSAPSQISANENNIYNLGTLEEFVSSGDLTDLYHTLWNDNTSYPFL", "assay": "PBM E-score (8-mer binding enrichment) (E-score (-0.5 to 0.5)); higher = stronger / more preferred TF binding", "conditions": "protein concentration: 200 nM; construct: GST-full length", "method_in_brief": "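Yeast transcription factors, full-length or as DNA-binding domains, were expressed with a GST tag using PURExpress in vitro transcription/translation. At about 100-200 nM they were applied to universal all-10-mer Agilent arrays, double-stranded by primer extension on fresh or once-stripped slides. Fluorescent anti-GST detected bound protein, and masliner normalised the scans. E-scores for ungapped eight-base words, pooled with reverse complements, came from the Universal PBM Analysis Suite.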", "values": [{"sequence": "ATTTTCCC", "PBM E-score": 0.151}, {"sequence": "CTTGCCTC", "PBM E-score": 0.0139}, {"sequence": "ACTTTGAA", "PBM E-score": -0.202}, {"sequence": "ATATCCGC", "PBM E-score": 0.333}, {"sequence": "CCTCCGTA", "PBM E-score": 0.222}, {"sequence": "CGTATAGA", "PBM E-score": -0.231}, {"sequence": "CGACCGGC", "PBM E-score": 0.161}, {"sequence": "AATATTCG", "PBM E-score": 0.0118}, {"sequence": "CGCTTCCG", "PBM E-score": 0.419}, {"sequence": "CGCGGATA", "PBM E-score": 0.412}, {"sequence": "AGATCACC", "PBM E-score": 0.0531}, {"sequence": "AGGGATTA", "PBM E-score": -0.132}, {"sequence": "CTAGAAAG", "PBM E-score": -0.189}, {"sequence": "GTCTGACA", "PBM E-score": 0.159}, {"sequence": "CCCCCGGC", "PBM E-score": 0.037}, {"sequence": "CCCGGAGG", "PBM E-score": 0.165}, {"sequence": "CGGCTAAA", "PBM E-score": 0.183}, {"sequence": "AATCCGTC", "PBM E-score": 0.314}, {"sequence": "CTTCCGAC", "PBM E-score": 0.267}, {"sequence": "GCGGGCCA", "PBM E-score": 0.0261}, {"sequence": "GTCCGCAA", "PBM E-score": 0.259}, {"sequence": "CGGACCCG", "PBM E-score": 0.392}, {"sequence": "GTCGCGAC", "PBM E-score": 0.38}, {"sequence": "ATCGGGGG", "PBM E-score": 0.0408}, {"sequence": "CCGGGAGC", "PBM E-score": 0.306}, {"sequence": "GCGCCGTA", "PBM E-score": 0.251}, {"sequence": "ACCGCGGT", "PBM E-score": 0.4}, {"sequence": "CATCTCCC", "PBM E-score": 0.155}, {"sequence": "GCCTCGGA", "PBM E-score": 0.308}, {"sequence": "GGACGGAA", "PBM E-score": 0.429}, {"sequence": "ACAACGGG", "PBM E-score": 0.221}, {"sequence": "AGGGTTAT", "PBM E-score": -0.0536}, {"sequence": "CCCGTGGC", "PBM E-score": 0.233}, {"sequence": "GATCTGCA", "PBM E-score": -0.0215}, {"sequence": "CGGAATAG", "PBM E-score": 0.418}, {"sequence": "CAGGGACA", "PBM E-score": 0.0593}, {"sequence": "ACTTGGTG", "PBM E-score": -0.141}, {"sequence": "ACGGCCCG", "PBM E-score": 0.22}, {"sequence": "GGTTCGGA", "PBM E-score": 0.34}, {"sequence": "CCCCGGAA", "PBM E-score": 0.421}, {"sequence": "CCGGCAGG", "PBM E-score": 0.231}, {"sequence": "CATGAGTA", "PBM E-score": -0.168}, {"sequence": "AAGAAATC", "PBM E-score": -0.104}, {"sequence": "GCTCCGGA", "PBM E-score": 0.461}, {"sequence": "ATCGGAAA", "PBM E-score": 0.407}, {"sequence": "CGAGCGCG", "PBM E-score": 0.273}, {"sequence": "CGCGCTCC", "PBM E-score": 0.308}, {"sequence": "GAGCCGGA", "PBM E-score": 0.362}, {"sequence": "CTATCAGC", "PBM E-score": -0.156}, {"sequence": "CGCAACTA", "PBM E-score": 0.0897}, {"sequence": "CCTCTACC", "PBM E-score": -0.104}, {"sequence": "CTCAGAAC", "PBM E-score": -0.135}, {"sequence": "CCGGAACA", "PBM E-score": 0.471}, {"sequence": "GCGCCCCC", "PBM E-score": -0.146}, {"sequence": "GGGCGGAC", "PBM E-score": 0.373}, {"sequence": "CCGGGGTA", "PBM E-score": 0.341}, {"sequence": "AACTGTAG", "PBM E-score": -0.124}, {"sequence": "AGCCCGGA", "PBM E-score": 0.355}, {"sequence": "CCCGCGTC", "PBM E-score": 0.236}, {"sequence": "AAACCTAC", "PBM E-score": -0.103}, {"sequence": "CCATTCCA", "PBM E-score": 0.0798}, {"sequence": "TCTCCGAA", "PBM E-score": 0.257}, {"sequence": "AGCAGATC", "PBM E-score": -0.0743}, {"sequence": "GCGTAGTA", "PBM E-score": -0.095}, {"sequence": "ACATGAGG", "PBM E-score": -0.0733}]}]}
